Records with an inconclusive call do not appear. Active and inactive are the calls of the source. Unless noted, the call rests on the fitted dose curve; in most records, active means well fitted curve in the direction sought with a large enough effect; inconclusive means small, poorly fitted or top-dose-only effect, or another doubt; inactive means no such curve, though single readings can be large; an effect the other way counts as inactive or inconclusive.
Key:
[1] = Cell Viability - BJ (AID 421; calls by dose curve;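 further: potency means the concentration at half of the fitted maximal effect; cells exposed to compound for 40 hours at 37 °C before readout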); settings: BJ fibroblast viability, qHTS
In short: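 Normal human BJ foreskin fibroblasts, 1500/well in complete medium, treated 40 hr at 37 °C. Cellular ATP by CellTiter-Glo luminescence; normalized to DMSO and 100 uM tamoxifen, AC50 from Hill fit.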

[2] = Cell Viability - Jurkat (AID 426;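 active means dose-dependent loss of cell ATP signal giving a full or clear fitted curve, ranked by lower potency value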; further: potency means the concentration at half of the fitted maximal effect); settings: qHTS
In short: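 Cells of the human T-cell leukemia line Jurkat (E6-1) are seeded at 5000 per well, treated with compound across a concentration range for 40 hours at 37 °C, then lysed with CellTiter-Glo; luminescence reports ATP.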

[3] = Cell Viability - Hek293 (AID 427;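 active means compounds whose dose-response curve shows a full or clear partial loss of cell viability, called from curve shape rather than a numeric limit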;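 further: potency means the concentration at half of the fitted maximal effect; cells exposed to compound for 40 hours at 37 °C before reading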); settings: qHTS
In short: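 HEK293 cells in complete medium were exposed to compound for 40 hr at 37 °C, then cellular ATP was read by CellTiter-Glo luminescence. Data were normalized to DMSO (basal) and 100 uM tamoxifen (100% inhibition), and AC50 came from Hill fits.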

[4] = Cell Viability - HepG2 (AID 433; calls by dose curve;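 further: potency means the concentration at half of the fitted maximal effect; potency for ATP loss meaning cytotoxicity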); settings: qHTS
In short: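 HepG2 hepatocellular carcinoma cells (1500/well) were treated with compounds for 40 h at 37 °C in complete medium; intracellular ATP was read by CellTiter-Glo luminescence. Data were normalized to DMSO and 100 uM tamoxifen, and AC50 came from Hill fits.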

[5] = Cell Viability - MRC5 (AID 434; calls by dose curve;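 further: potency means the concentration at half of the fitted maximal effect; potency reflects cytotoxicity seen as loss of intracellular ATP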); settings: MRC5 lung fibroblast viability, qHTS
In short: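 AC50 values come from Hill-equation fits of intracellular ATP loss, measured by CellTiter-Glo luminescence. Normal lung fibroblasts (MRC5) had 40 hr compound treatment at 37 C, normalized between DMSO and 100 uM tamoxifen.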

[6] = target: Mitogen-activated protein kinase 10 (Mus musculus) (UniProt Q61831); experiment: JNK3 AlphaScreen Assay (AID 530; active means well fitted curve in either direction with a large enough effect, not every such curve was filed as active;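 further: kinase came from lysate of stimulated human HepG2 cells; signal reports phosphorylation of biotinylated GST-cJun 1-79 at Ser73 with 10 µM ATP; on the % scale 0 is the no-effect control and ±100 the full control effect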); settings: JNK3 lysate, c-Jun phosphorylation; series mostly up to 57.1 µM
In short: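 qHTS titrations with 15 min compound pre-incubation before adding ATP (10 uM final). Read-out: AlphaScreen of Ser73-phosphorylated biotin-GST-cJun using HepG2 lysate JNK3 activated by IL-1β and TNFα.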

[7] = Cell Viability - N2a (AID 540); settings: N2a mouse neuroblastoma cell viability; activity change, negative = cytotoxicity: at 92.2 µM (top of the series);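 further: plate controls were DMSO alone for no effect and tamoxifen control for full effect; nearly all actives have a fitted effect of over 45% in size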
In short: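 Cytotoxicity was scored as loss of cellular ATP in N2a cells, a mouse neuroblastoma line. Compounds are applied in a qHTS concentration series for 40 hr at 37 °C.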

[8] = Cell Viability - NIH 3T3 (AID 541); settings: NIH 3T3 cell viability, qHTS; activity change, negative = cytotoxicity: at 92.2 µM (top of the series);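 further: plate controls were DMSO alone for no effect and tamoxifen positive control for full effect; nearly all actives have a fitted effect of over 25% in size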
In short: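 Cells seeded at 1000/well, rested 5 hr at 37 °C, then dosed and incubated 40 hr at 37 °C. CellTiter-Glo added, 20 min room temperature, luminescence read. AC50 by Hill fit.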

[9] = Cell Viability - HUV-EC-C (AID 542); settings: HUV-EC-C endothelial cell viability, qHTS; series mostly up to 92.2 µM; further: on the % scale 0 is the no-effect control and ±100 the full control effect; nearly all actives have a fitted effect of over 35% in size
In short: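 Cells were seeded at 1000 per well and incubated 5 hr at 37 °C before compound addition. After 40 hr at 37 °C, CellTiter-Glo reagent was added for 20 min and luminescence read. AC50 values came from Hill-equation modelling.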

[10] = Cell Viability - H-4-II-E (AID 543); settings: H-4-II-E rat hepatoma viability; series mostly up to 92.2 µM; further: on the % scale 0 is the no-effect control and ±100 the full control effect; nearly all actives have a fitted effect of over 35% in size
In short: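 Cells seeded at 1500 per well and rested 5 hr; compounds added; 40 hr incubation at 37 °C; CellTiter-Glo added, 20 min at room temperature; luminescence read. Hill-equation fits gave AC50.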

[11] = Cell Viability - SH-SY5Y (AID 544); settings: SH-SY5Y neuroblastoma cell viability; viability change, negative = cytotoxic: at 92.2 µM (top of the series); further: nearly all actives have a fitted effect of over 55% in size
In short: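 Cells were plated at 1500 per well and allowed 5 hr at 37 °C. Compounds were added across a concentration range and incubated 40 hr at 37 °C. CellTiter-Glo was added for 20 min at room temperature before luminescence reading.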

[12] = Cell Viability - Renal Proximal Tubule (AID 545); settings: renal proximal tubule cells viability, primary cells of rat origin; series mostly up to 91.7 µM; further: nearly all actives have a fitted effect of over 40% in size
In short: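 Primary rat renal proximal tubule cells (1000/well) were treated with compounds for 40 hr at 37 °C in complete medium. Intracellular ATP was measured by CellTiter-Glo luminescence, and AC50 values came from Hill-equation fits of concentration-response data.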

[13] = Cell Viability - Mesenchymal (AID 546); settings: mesenchymal cells viability, qHTS; series mostly up to 91.7 µM;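 further: cells exposed to compound for 40 hours before reading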
In short: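 CellTiter-Glo luminescence (intracellular ATP, 20 min room temperature) after 40 hr compound exposure at 37 °C of 1000 glomerulus-derived human kidney mesenchymal cells/well; AC50 values obtained by fitting qHTS concentration-response data to the Hill equation.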

[14] = Cellular Toxicity (caspase-3) HepG2 (AID 654); settings: HepG2 caspase-3 activation, luminescence; series mostly up to 92.2 µM;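 further: cells exposed to compound for 16 hours before reading; 0% = DMSO alone and 100% = caspase signal from 100 µM tamoxifen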
In short: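 Caspase 3/7 activation in HepG2 is measured as rising luminescence after a 16 hr treatment at 37 °C. Values are scaled between DMSO basal and 100 uM tamoxifen, and AC50 is fitted with the Hill equation.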

[15] = Cellular Toxicity (caspase-3) Jurkat (AID 655); settings: Jurkat caspase-3 activation, luminescence; caspase-3 activation: at 92.2 µM (top of the series), DMSO = 0%, tamoxifen = 100%;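 further: cells exposed to compound for 16 h at 37 °C before reading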
In short: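 Jurkat cells (5000/well) in complete medium were treated with compounds for 16 hr at 37 °C, then Caspase-Glo 3/7 luminescence was read after 20 min at room temperature. Data normalized to DMSO (basal) and 100 uM tamoxifen (100%); AC50 from Hill fit.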

[16] = Cellular Toxicity (caspase-3) HUV-EC-C (AID 656); settings: HUV-EC-C cells, caspase-3 activation (apoptosis), vehicle = 0, 100 µM tamoxifen = 100%; series mostly up to 92.2 µM
In short: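 HUV-EC-C endothelial cells, 1000/well, were pre-incubated 5 hr at 37°C, then exposed to compounds for 16 hr at 37°C. Caspase-Glo 3/7 luminescence was read after 20 min at room temperature. AC50 came from Hill fits, normalized to DMSO and 100 uM tamoxifen.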

[17] = Cellular Toxicity (caspase-3) SHSY5Y (AID 657); settings: SH-SY5Y caspase-3 activation, DMSO zero, 10 µM staurosporine = 100%; series mostly up to 91.7 µM
In short: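 SH-SY5Y human neuroblastoma cells (1500/well) were treated with compounds for 16 h at 37 °C, then Caspase-Glo 3/7 luminescence was read after 1 h at room temperature. Data normalized to DMSO and 10 uM staurosporine; AC50 from Hill fits.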

[18] = Cellular Toxicity (caspase-3) MRC-5 (AID 659); settings: MRC-5 cells, luminescence, normalized: DMSO 0%, 10 µM staurosporine 100%; series mostly up to 91.7 µM
In short: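 Luminescent Caspase-Glo 3/7 read-out (1 h, room temperature) after a 16 h, 37 °C compound exposure of MRC-5 lung fibroblasts at 1500 cells/well. Concentration-response AC50 from Hill equation; 0% DMSO, 100% 10 uM staurosporine.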

[19] = Cellular Toxicity (caspase-3) BJ (AID 658); settings: BJ fibroblasts, luminescence, normalized: DMSO 0%, staurosporine 100%; series mostly up to 91.7 µM
In short: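 Caspase-Glo 3/7 luminescence, read 1 hr after reagent at room temperature, in normal BJ fibroblasts exposed 16 hours at 37 °C. AC50 values from Hill-equation concentration-response, scaled between DMSO basal and 10 uM staurosporine as 100%.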

[20] = Cell Viability - SK-N-SH (AID 435; calls by dose curve;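 further: potency means the concentration at half of the fitted maximal effect; compound exposure lasted 40 h at 37 °C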); settings: SK-N-SH neuroblastoma cell viability qHTS
In short: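 SK-N-SH human neuroblastoma cells (1500/well) were exposed to compounds in complete medium for 40 h at 37 °C, and intracellular ATP was then measured by CellTiter-Glo luminescence. AC50 was taken from Hill fits, normalized to DMSO and 100 uM tamoxifen.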

CC(=O)C1(C)CC2=C(CCCC2(C)C)CC1C (configuration not stated)
inactive: Potency [1] > 92 µM | Potency [2] > 92 µM | Potency [3] > 92 µM | Potency [4] > 92 µM | Potency [5] > 92 µM | outcome [6] | activity change, negative = cytotoxicity [7] -8.12% | Potency [8] | Potency [9] | Potency [10] | Potency [11] | Potency [12] | Potency [13] | Potency [14] | caspase-3 activation [15] -0.117% | outcome [16] | outcome [17] | outcome [18]

O=C(O)c1ccc(CO)o1
inactive: Potency [1] > 92 µM | Potency [2] > 92 µM | Potency [3] > 92 µM | Potency [4] > 92 µM | Potency [5] > 92 µM | outcome [6] | activity change, negative = cytotoxicity [7] -2.4% | Potency [8] | Potency [9] | Potency [10] | Potency [11] | Potency [12] | Potency [13] | caspase-3 activation [15] 1.29% | outcome [16] | outcome [17] | outcome [19] | outcome [18]

C=CCCC
inactive: Potency [1] > 92 µM | Potency [2] > 92 µM | Potency [3] > 92 µM | Potency [4] > 92 µM | Potency [20] > 92 µM | outcome [6] | activity change, negative = cytotoxicity [7] 1.78% | Potency [8] | Potency [10] | Potency [11] | Potency [12] | Potency [13] | Potency [14] | caspase-3 activation [15] -0.379% | outcome [16] | outcome [17] | outcome [19] | outcome [18]

CC(CCl)OC(C)CCl (configuration not stated)
inactive: Potency [1] > 92 µM | Potency [2] > 92 µM | Potency [3] > 92 µM | Potency [4] > 92 µM | Potency [5] > 92 µM | outcome [6] | activity change, negative = cytotoxicity [7] 2.8% | Potency [8] | Potency [9] | Potency [10] | Potency [11] | Potency [12] | Potency [13] | Potency [14] | caspase-3 activation [15] 1.36% | outcome [16] | outcome [18]

Cc1cc(C)cc([N+](=O)[O-])c1
inactive: Potency [1] > 92 µM | Potency [2] > 92 µM | Potency [3] > 92 µM | Potency [4] > 92 µM | Potency [5] > 92 µM | outcome [6] | Potency [8] | Potency [9] | Potency [10] | Potency [11] | Potency [12] | Potency [13] | Potency [14] | caspase-3 activation [15] -1.49% | outcome [16] | outcome [17] | outcome [19] | outcome [18]

CC1CCCO1 (configuration not stated)
inactive: Potency [1] > 92 µM | Potency [2] > 92 µM | Potency [3] > 92 µM | Potency [4] > 92 µM | Potency [20] > 92 µM | outcome [6] | activity change, negative = cytotoxicity [7] -13.8% | Potency [8] | Potency [9] | Potency [10] | Potency [11] | Potency [12] | caspase-3 activation [15] 1.31% | outcome [16] | outcome [17] | outcome [19] | outcome [18]

Nc1cccc(S(=O)(=O)O)c1
inactive: Potency [1] > 92 µM | Potency [2] > 92 µM | Potency [3] > 92 µM | Potency [4] > 92 µM | Potency [20] > 92 µM | outcome [6] | activity change, negative = cytotoxicity [7] -6.89% | Potency [9] | Potency [10] | Potency [11] | Potency [12] | Potency [13] | Potency [14] | caspase-3 activation [15] -0.29% | outcome [16] | outcome [17] | outcome [19] | outcome [18]

O=C(O)c1ccc(Cl)cc1Cl
inactive: Potency [1] > 92 µM | Potency [2] > 92 µM | Potency [3] > 92 µM | Potency [4] > 92 µM | Potency [20] > 92 µM | outcome [6] | activity change, negative = cytotoxicity [7] 7.33% | Potency [8] | Potency [9] | Potency [10] | Potency [11] | Potency [12] | Potency [13] | caspase-3 activation [15] -1.11% | outcome [16] | outcome [17] | outcome [19] | outcome [18]

CC(C)(O)C(=O)O
inactive: Potency [1] > 92 µM | Potency [2] > 92 µM | Potency [3] > 92 µM | Potency [4] > 92 µM | Potency [20] > 92 µM | outcome [6] | activity change, negative = cytotoxicity [7] 4.75% | Potency [8] | Potency [9] | Potency [10] | Potency [11] | Potency [12] | Potency [14] | caspase-3 activation [15] -0.979% | outcome [16] | outcome [18]

Cc1ccco1
inactive: Potency [1] > 92 µM | Potency [2] > 92 µM | Potency [3] > 92 µM | Potency [4] > 92 µM | Potency [20] > 92 µM | outcome [6] | activity change, negative = cytotoxicity [7] 0.379% | Potency [8] | Potency [9] | Potency [10] | Potency [11] | Potency [12] | Potency [13] | Potency [14] | caspase-3 activation [15] 0.939% | outcome [16] | outcome [17] | outcome [19] | outcome [18]

Cc1cccc(C(=O)O)c1
inactive: Potency [1] > 92 µM | Potency [2] > 92 µM | Potency [3] > 92 µM | Potency [4] > 92 µM | Potency [20] > 92 µM | outcome [6] | activity change, negative = cytotoxicity [7] -7% | Potency [8] | Potency [9] | Potency [10] | Potency [11] | Potency [12] | Potency [13] | Potency [14] | caspase-3 activation [15] -6.77% | outcome [16] | outcome [17] | outcome [19] | outcome [18]

CC(O)COC(C)(C)C (configuration not stated)
inactive: Potency [1] > 92 µM | Potency [2] > 92 µM | Potency [3] > 92 µM | Potency [4] > 92 µM | Potency [5] > 92 µM | outcome [6] | Potency [8] | Potency [10] | Potency [11] | Potency [13] | Potency [14] | caspase-3 activation [15] 0.633% | outcome [16] | outcome [17] | outcome [19] | outcome [18]

From PubChem BioAssay (NCATS)
